Measurements published in PubChem BioAssay AID1063 (University of Pittsburgh Molecular Library Screening Center, 2008).
The campaign covered roughly 200,000 compounds. About 18,000 (9%) were called active. For the sample, actives were picked, then their nearest neighbours and some compounds at random. Unmarked numbers belong to inactive results. Cut-off read from the data, not from the text of the source: active = inhibition above about 50%; inactive = the rest.

Assay: Leishmania major promastigote growth inhibition, primary screen (AID 1063);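 note: promastigotes grown with compound for 44 hours at 28 °C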
Conditions: Leishmania major promastigotes, resazurin fluorescence viability; at 10 µM; stronger effect = higher value

Row | Compound | inhibition
1 | O=C(Nc1nnc(C2CC2)s1)c1ccccn1 | 84.9% (active)
2 | O=C(c1nnc(-c2ccc(Cl)cc2)o1)C1CCCC1 | -8.13%
3 | CCOc1cc(N2CCOCC2)c(OCC)cc1NC(=O)c1ccc(C)s1 | 6.96%
4 | C/C(=N\NC(=O)COc1c(C)cccc1C)c1cccs1 | 2.87%
5 | CCc1nc2oc3ccccc3c(=O)c2c(=O)n1Cc1ccc(OC)cc1 | 8.88%
6 | Brc1ccc(CSc2ccc(-c3ccco3)nn2)cc1 | 2%
7 | CCOC(=O)c1c(C2CC2)csc1NC(=O)CSCc1c(C)noc1C | 100% (active)
8 | CC(=O)NC1CC2CCCC(C1)N2CC(=O)Nc1ccccc1 (configuration not stated) | -0.85%
9 | CCOC(=O)c1ccc(NC(=O)c2cc(=O)[nH]c3ccccc23)cc1 | -7.03%
10 | CC(Oc1ccccc1)C(=O)NN1Cc2ccccc2C1=N (configuration not stated) | -3.38%
11 | O=C1N=C(N2CCCC2)S/C1=C\c1cccc(Br)c1 | 96.6% (active)
12 | COc1ccc(N(C)S(=O)(=O)c2cccc3nsnc23)cc1 | -1.4%
13 | COc1ccc(NS(=O)(=O)c2cc(NC(=O)CC(=O)c3ccc([N+](=O)[O-])cc3)ccc2C)cc1 | 68.3% (active)
14 | Cc1cc(NC(=O)CN2C(=O)NC(CCc3ccccc3)C2=O)no1 (configuration not stated) | 4.06%
15 | Cc1ccc(-c2nnc(SCC(=O)N/N=C/c3cccs3)n2-c2ccc(C)cc2)cc1 | 32%
16 | NS(=O)(=O)c1ccc(CNC(=O)c2ccc(Cl)cc2[N+](=O)[O-])cc1 | 52.1% (active)
17 | Cc1nc2ccccc2c(C)c1C(=O)c1ccc(F)cc1 | -3.66%
18 | Cc1cc(/C=N/NC(N)=O)c(C)n1C1CCCCC1 | 2.71%
19 | CN1CCNC(=O)C1CC(=O)NCCC1=CCCCC1 (configuration not stated) | 4.58%
20 | Cc1ccc(NC(=S)N(Cc2ccco2)C(C)c2cccs2)cc1 (configuration not stated) | 51.8% (active)
21 | COC(c1ccccc1)c1nnc(CCC(=O)N2CCN(CCOc3ccccc3)CC2)o1 (configuration not stated) | -4.38%

Row | Compound | inhibition
22 | CCN1CC(CN(C)Cc2nc(-c3ccc(Cl)cc3)no2)CC1=O (configuration not stated) | -8.19%
23 | CSc1ncccc1C(=O)N1CCCC(CCC(=O)NCc2ccccc2F)C1 (configuration not stated) | -5.49%
24 | Cc1ccc(CN2CCN(/N=C/c3cccnc3)CC2)c(C)c1 | 13.4%
25 | CCCCc1nc(NCc2ccccc2)c(C#N)c2c1CCCC2 | 40.6%
26 | O=C(Nc1ccccc1F)c1ccccc1-c1ccccc1 | -3.5%
27 | O=C(Nc1ccccc1)Nc1nc2ccccc2s1 | -0.32%
28 | N#Cc1ccccc1-n1c(N)c(C(=O)N2CCCC2)sc1=S | 52.1% (active)
29 | Cc1ccc(CN2CCN(Cc3ccc4ncccc4c3)CC2CCO)cc1 (configuration not stated) | 73.7% (active)
30 | Cc1nc(Nc2ccc(S(=O)(=O)N3CCCC3)cc2)c2nnn(Cc3ccccc3)c2n1 | 0.17%
31 | COc1ccc(CCN(C)CCN2C(=O)c3ccccc3C2=O)cc1OC | -2.69%
32 | CCOC(=O)C1=C(CC)Nc2ccccc2N=C1N | -8.37%
33 | COc1ccc(CNC(=O)C2CCN(S(C)(=O)=O)CC2)cc1 | 7.6%
34 | CC(C)C(=O)NCc1cc(-c2ccc(Cl)cc2)no1 | 1.34%
35 | O=C(COC(=O)c1ccccn1)Nc1cccc2ccccc12 | -8.4%
36 | O=C1NC(=O)C2C1C(c1ccc([N+](=O)[O-])cc1)=NN2Cc1ccccc1 (configuration not stated) | -2.02%
37 | CCOC(=O)CCCNC(=O)COC(=O)/C=C/c1ccc2c(c1)OCO2 | -1.67%
38 | Cc1ccc(CN(N=Nc2nonc2N)c2nonc2N)c(C)c1 | 88.8% (active)
39 | CC(=O)N1N=C(c2ccccc2)OC1c1cccnc1 (configuration not stated) | -2.61%
40 | CCCCOc1ccc(C(=O)NCc2ccco2)cc1 | -3.02%
41 | COC(=O)C1=C(C)Nc2ncnn2C1c1cccnc1 (configuration not stated) | -4.12%
42 | Cc1cc(NC(=O)CN2C(=O)NC(C)(CCc3ccccc3)C2=O)no1 (configuration not stated) | 2.34%

Row | Compound | inhibition
43 | COc1cccc(-c2nnc(NC(=O)c3ccc(S(=O)(=O)N(CC(C)C)CC(C)C)cc3)o2)c1 | 100% (active)
44 | O=C(CNC(=O)COc1ccccc1)NCCc1ccccn1 | -2.06%
45 | CC(=O)Nc1ccc(NC(=O)COc2ncnc3ccccc23)cc1 | -2.61%
46 | CN(NC(=O)C1CC(=O)N(c2ccccc2)C1)C1=NS(=O)(=O)c2ccccc21 (configuration not stated) | -0.26%
47 | O=C(CCCCCn1c(=O)[nH]c2ccccc2c1=O)NCCc1c[nH]c2ccccc12 | 97.7% (active)
48 | COc1ccc(S(=O)(=O)Nc2ccc(O)c(Sc3nc4ccccc4s3)c2)cc1 | 2.71%
49 | CCOC(=O)c1sc(NC(=O)CSc2n[nH]c(CC)n2)nc1C | -7.68%
50 | CCc1ccc2c(c1)C(c1ccc([N+](=O)[O-])cc1)=NNC(c1ccccc1)=N2 | 60.2% (active)
51 | Cc1ccc(Cl)cc1NC(=O)C1CCN(S(C)(=O)=O)CC1 | 2.22%
52 | O=c1[nH]c(CN2CCN(S(=O)(=O)c3ccc4c(c3)OCCO4)CC2)nc2sc3c(c12)CCCC3 | 26.5%
53 | Cc1ccc2[nH]c(C)c(CCNC(=O)NC3CCCCC3)c2c1 | 5.48%
54 | COC(=O)c1sc2ncccc2c1OCc1ccc(Cl)cc1Cl | -2.34%
55 | Cc1nc(SCc2ccc(F)cc2)c([N+](=O)[O-])[nH]1 | -7.82%
56 | COc1ccc(Cl)cc1C(=O)NNC(=S)NC1CCCC1 | 17.1%
57 | Cc1nnc(-c2ccc(Oc3ccc(C)c(C)c3)c([N+](=O)[O-])c2)o1 | 64.6% (active)
58 | O=C(c1cccc(F)c1)N1CCN(c2ccc([N+](=O)[O-])c(N3CCCCC3)c2)CC1 | 4.09%
59 | Cc1ccc(CN2CCN(Cc3cn(C)nc3-c3ccccc3)CC2CCO)o1 (configuration not stated) | -3.67%
60 | CC(C)NC(=S)N1CCN(C(c2ccccc2)c2ccccc2)CC1 | 7.72%
61 | CCC(C)NC(=O)Cn1nc(C(F)(F)F)c2c1CCC2 (configuration not stated) | -5.4%
62 | S=c1[nH]nc(-c2cccnc2)n1/N=C/C(Cl)=C\c1ccccc1 | 86% (active)
